Reference: the supplement of paper PMC12632987

T1: USP38, Q8NB14
T1 chain: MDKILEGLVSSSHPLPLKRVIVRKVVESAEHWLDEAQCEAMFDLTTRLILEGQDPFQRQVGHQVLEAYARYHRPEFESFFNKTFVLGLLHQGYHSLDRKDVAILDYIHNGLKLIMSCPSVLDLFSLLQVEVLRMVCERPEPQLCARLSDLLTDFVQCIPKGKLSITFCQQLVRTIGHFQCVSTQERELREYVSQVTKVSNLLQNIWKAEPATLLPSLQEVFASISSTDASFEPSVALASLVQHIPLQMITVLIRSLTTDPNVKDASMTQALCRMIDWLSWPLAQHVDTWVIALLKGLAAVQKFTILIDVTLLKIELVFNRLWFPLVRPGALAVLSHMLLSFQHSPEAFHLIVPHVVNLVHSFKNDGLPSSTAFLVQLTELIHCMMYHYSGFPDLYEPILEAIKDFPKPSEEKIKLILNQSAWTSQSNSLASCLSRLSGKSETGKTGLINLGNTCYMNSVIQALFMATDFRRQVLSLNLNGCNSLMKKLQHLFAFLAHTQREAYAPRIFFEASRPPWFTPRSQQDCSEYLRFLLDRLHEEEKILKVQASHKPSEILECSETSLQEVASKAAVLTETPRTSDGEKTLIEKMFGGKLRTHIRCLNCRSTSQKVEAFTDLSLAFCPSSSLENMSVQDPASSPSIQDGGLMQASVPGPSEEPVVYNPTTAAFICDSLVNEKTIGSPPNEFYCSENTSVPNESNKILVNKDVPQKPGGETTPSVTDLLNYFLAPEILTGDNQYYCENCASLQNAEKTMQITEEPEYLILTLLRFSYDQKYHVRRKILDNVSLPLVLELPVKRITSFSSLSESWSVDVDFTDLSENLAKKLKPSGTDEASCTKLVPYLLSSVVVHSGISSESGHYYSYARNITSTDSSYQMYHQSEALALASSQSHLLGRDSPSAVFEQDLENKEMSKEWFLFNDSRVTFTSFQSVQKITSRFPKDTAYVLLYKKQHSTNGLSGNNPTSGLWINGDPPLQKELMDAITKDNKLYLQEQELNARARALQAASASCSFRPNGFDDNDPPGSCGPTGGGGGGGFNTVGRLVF

B1: usp_38_diff_out_18_121_250 (protein)
chain: DGEELLRRLREALRRAEEKLRELEELLERAEEVSLEELRAALDAAADALGEAAALLREARRRLGPEYREELEEAERRLDELVDRYTELGTRLFLLEAERQ
B2: usp_38_diff_out_18_121_249 (protein)
chain: NPEELLEELRRALEEARRALEELEKLLENREEVSLEELREALRRAADALGRAAALLREARRRIGPEYREEIERAEKELDELVDRYTELGRELFLLEAERE
B3: usp_38_diff_out_17_125_221 (protein)
chain: TDEELKKEIEEALKKAEELLKKAKKLLEEGAPFEEIRAELDKAADALGKLAVLLRELREKSEDKAQAAKFIKEATERANKLIDEYTKLATEAFLREAEAA
B4: usp_38_diff_out_18_121_253 (protein)
chain: EAEKLAEEALKLAEKLKELSEELLKAIKEGDLEKAEKLKKEMEELLKELGRKYLELRDLRAEHPEETKELLKEVEKKANEAIDKYEKAERAYFEFLAEQA
B5: usp_38_diff_out_17_26_244 (protein)
chain: SAEERNKKARELLEELKREAEKGLEEIRKLIEAGKFEEARKKLDELVTEVTERMLEILELAADNPELMEEALAAYDEISDAIAAAYRELQEARRAAAAAA
B6: usp_38_diff_out_17_130_223 (protein)
chain: SEDEIEALKEYLEAEKKNIKSVAEEAEKDFERAKKHPVTLDRALHALDGVIKYYEETIEEAKKILKEYPEVKEAAEELIKTAEEAKKKAEKLKKELEKLK
B7: usp_38_diff_out_17_26_238 (protein)
chain: EAEERRKEARKLLEELKEKTEKDLEEIRKLIKEGKFEEAEKLLDETIDYVTEKSTEILELAADDDELFAEALAAIDEIFDKLAAAGKELREAKREAREKE
B8: usp_38_diff_out_18_121_254 (protein)
chain: KAEELAKKALELAEEIEKLSKELLKAIKEGNKEKAEELRKKLDEKIRELGRLYQELRDLHAENPHETRELLKEVNEKANKAIDEREKAETAYFEFLAEQE
B9: usp_38_diff_out_17_60_248 (protein)
chain: SAEAEAIIARLEARLEELERRLEELERRFEEAERRGDKAELEELLKELDELLGEIADLLVELAKNSELIDPETFLRLADRASELADRAFALRQRVQQALA
B10: usp_38_diff_out_17_26_234 (protein)
chain: SAEEERRRARELLEELRRRTEEALARIRELIAAGRFAEAQALLDATVTEVTATATEIFELAADDDELLDEVNRAVGEIFDRLAAAGRELREARRAAAAAA
B11: usp_38_diff_out_17_26_236 (protein)
chain: SAEERREEARRALEELRADTDAALKEIDALIKAGKFEEAQALLDKLVDDFTKRATEILELAADDPELMDEALRAIGEVADKIAAAGSRLRAARKAAREAA
B12: usp_38_diff_out_17_26_241 (protein)
chain: SMEERRKEAEELLRRLEEETEKALEEIEKLIEEGKFEEARKLLDEAVDYATETATRILELAADDPELMDRALAVIGRIFDRLAEAYRRLEEARRRAEEEA
B13: usp_38_diff_out_17_130_225 (protein)
chain: SADEVEALKEYLEAEKANIEAVAADAERDLARAKRLPVTLPRVRHALEGNIKYMEETIKEAEEIKKKYPEVAAAADALIKAARDAKAKFEAMLAEVDALE
B14: usp_38_diff_out_18_14_257 (protein)
chain: SKELTEATISNLKSLKEDVKEDTERVIRLLEKNKDDPERVKRIYERAKRNLAGVEKYAKEVLKEAKENGDEELAKAAEELLKAVEEARERIEEEVKRVLA
B15: usp_38_diff_out_17_26_235 (protein)
chain: SAEEKRKKALELLKELEKETEKELEEIEKLIKEGKFEEAEKKLDELVTKTTEKTTEILELAADDPELVEEVLKSYDKISDKIAEKYKELQEAKKKARAEA
B16: usp_38_diff_out_17_130_228 (protein)
chain: MEEEIESLKEYLEAEKKNLESVAKQAEEDYERAKKNPVTLDRVIHGLEGVATYAEDTIKEAKELIKEYPEVKEEAEKLIKVAEEAKKKAEALKKKLEALK
B17: usp_38_diff_out_17_130_224 (protein)
chain: SAEEVEALKEYLEAEKKNVESVKEDAKKDFERAKKNPVTLDRVEHALEGNIKYMEETIKEAEKLKKEYPEVKEAADKLIKAAKKAKEEFEKYLKEVKALK
B18: usp_38_diff_out_17_60_247 (protein)
chain: SAEAEEIIERLKKRLEELEKRLEELEKRFEEAKKKGDKEELEKLLKEAKELIDEIADLLVELAKNSELIDPETFLELADRASELADRAFKLKQEIEKELA
B19: usp_38_diff_out_17_26_231 (protein)
chain: SAEAARAKAEALLKELVAETDKALKEIDKLIKEGKFEEAEKLLDETVDKVTEKATEIFELAADDEALLDKANKTIGDIFDKLAARYKELQAARKAAKAAA
B20: usp_38_diff_out_17_26_240 (protein)
chain: SMEERRKEARKLLEEMEKRVEEDLKKIRELIKEGKFEEAEELLNKTIDYVTETSTKILELAADDDELFDEAMEAIDKISDKLAEAGKELREAKREAREKA
B21: usp_38_diff_out_17_26_237 (protein)
chain: SAEEKRKEAEKLLEELEKYVKETLEKIDKLIEEGKFEEAKKLLDELVTETTKRFTEILELAADDPELMDKALAKYDELSGQIAARYRRLEEARREAEAKA
B22: usp_38_diff_out_17_26_230 (protein)
chain: AAEERRREARELMRELERRTAEALKEIEKLIEEGKLEEAEKKLDELVDEFTELATRLLELAADDDELFEEAVRVIDAAADRIAAAGNLLREAKKKKREEE
B23: usp_38_diff_out_18_121_251 (protein)
chain: EAKKVAEEALKAAKEATKLAKELLKAIKEGKWEKAEKLDKELDKKIKEFGRLYQELRDLRSEDPEQTKPLLKEVEKEGDKMIDIYNEAGTALFLAEAERQ
B24: usp_38_diff_out_17_130_227 (protein)
chain: SAEEIESLKEYLRAEKENLKSVKEEAKKNLERAKKNPVTLDRVSHGLEGVATYAEDTIKEAKELLKKYPEVAEEAKELIKVAEEARKEAKELLKEVEKLK
B25: usp_38_diff_out_17_26_243 (protein)
chain: SAEEKRKKARELLKKLKEESEKALEEIKKLIKEGKFEEAEKLLEETVKKVTETTLEILELAADDPELVEEVLEAYDEISDKLAQAYKELQKAKKEAAAKA
B26: usp_38_diff_out_18_14_255 (protein)
chain: SEELEKATISNLNSLKEDVKKDTERVIKLLEKNKDDPERVKRITERANRNLAGVRTYAEEVLKEAEEKGWEEVKKAAEELLKTVDEAKKKIEEKVKEVLA
B27: usp_38_diff_out_17_26_242 (protein)
chain: EAEERRREARERLERLREETERALEEIDRLIAEGKFEEARKLLEETVRKATEEMTEILELAADDPELMEEALRAWDEISDRLAARYRELQAAIAAAKAAA
B28: usp_38_diff_out_17_26_239 (protein)
chain: SSEEKRKEAEKLLKEMEEKTEEALKEIDKLIAEGKFAEAQKLLDETIDYVTEKSTEILELASDDDELFEKVMEKIDKISDRLAAAGARLRAARRAARAAA
B29: usp_38_diff_out_17_35_245 (protein)
chain: SLEEKERELLERTRRAAEEALRRARELLEAAKADPSQIDRYLAEARAVLDRFLAEAADILIEAAKLEIDAEVLQEIGDIIDRASDELQAILDELEALKAA
B30: usp_38_diff_out_17_60_246 (protein)
chain: SAEAEKIIKELEERLEELEKRLKELEKEFKKAKAAGDKAKLEALAKEAQALLDEIADLLVELAKNSEIIDPETFLELADRASELADRAFALLKEIQKELA
B31: usp_38_diff_out_17_125_220 (protein)
chain: SDEELKKKAEELLKKAEELLKQAEKALEEGAPFEEIEKLLDEAADALGELAKTLRELREKSKDPAQAAKFIKEATEKANELIDRYTELATRAFLRQAEAA
B32: usp_38_diff_out_18_14_256 (protein)
chain: SEELTKAEISNLESLKKSVKEDTERVIRLLEKNKDDPERVKRIYERAQRNLAGVETYAKEVLERAKKEGDEELAKAAEELLKEIEEARKRIEEKVKEVLA

Molecular target: T1, USP38, Q8NB14
Assay: median log2 fold change of GCK-ALFA target abundance (FLAG IP / Myc IP barcode read proportion) (log2 ratio); each designed protein is fused to an ALFA-tag nanobody in HEK293 cells to bring the named protein to FLAG-tagged glucokinase (GCK); Myc marks an untargeted standard; higher = target protein stabilised (more abundant)
Settings: target protein: 3xFLAG-MCP-GCK-ALFA reporter; HEK293 landing pad (RPLP)
Procedure, shortened: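 HEK293 landing-pad cells received a recombined binder library fused to the ALFA nanobody and were induced with 2 μg mL^−1 doxycycline, then transfected with a plasmid encoding a FLAG-tagged target and a Myc-tagged standard. Lysates were collected after 48 h for anti-FLAG and anti-Myc immunoprecipitation, and the circular RNA barcodes were reverse transcribed, amplified and sequenced. Target abundance for each binder is the median log2 ratio of FLAG to Myc barcode read proportions. Barcodes had to reach a proportion of at least 10^−7 in both replicates, each binder needed at least 3 barcodes per replicate, a pseudocount of 10^−6 was applied, and the two replicates were pooled.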

| Binder | median log2 fold change |
| --- | --- |
| B1 | -0.109 |
| B2 | -0.0715 |
| B3 | -0.359 |
| B4 | -1.1 |
| B5 | -0.152 |
| B6 | 0.232 |
| B7 | -0.0599 |
| B8 | -0.478 |
| B9 | -1.11 |
| B10 | -0.0515 |
| B11 | 0.0259 |
| B12 | -0.00366 |
| B13 | 0.15 |
| B14 | 0.0724 |
| B15 | 0.284 |
| B16 | 0.184 |

| Binder | median log2 fold change |
| --- | --- |
| B17 | 0.401 |
| B18 | 0.108 |
| B19 | -0.439 |
| B20 | 0.0157 |
| B21 | 0.259 |
| B22 | -0.167 |
| B23 | -0.563 |
| B24 | 0.32 |
| B25 | -0.0758 |
| B26 | 0.0514 |
| B27 | 0.467 |
| B28 | -0.0256 |
| B29 | 0.015 |
| B30 | -0.51 |
| B31 | 0.167 |
| B32 | 0.00955 |
